# Assay outcomes deposited in PubChem BioAssay by National Center for Advancing Translational Sciences (NCATS).
# Only a selection was taken, and hits are over-represented in it overall.
# nsP2pro inh = blocks chikungunya virus nsP2 protease peptide cleavage; Q8JUX6; FRET peptide cleavage, nsP2pro, fluorescence 1 h; Potency, µM (highest dose often 24.9 µM), most hits filed as inhibitors; actives 1.1% (n = 31,000); also: nearly all actives have a fitted effect of over 60% in size
#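 FRET cleavage of 2.5 uM peptide 2 by 150 nM CHIKV protease domain at pH 8.0 (Tris, Tween 20). Compounds at 7 concentrations (up to 25 uM) preincubated 15 min. Fluorescence read after 1 h at room temperature.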
# nsP2 cell sec = cell-based CHIKV nsP2 protease inhibition, secondary; shares compounds with nsP2pro inh; cell-based CHIKV nsP2 protease reporter assay; Potency, µM (top dose mostly 51.1 µM), actives largely listed as inhibitors; actives 10% (n = 450); also: nearly all actives have a fitted effect of over 70% in size
# NSP2 full ctr = inhibits full-length CHIKV NSP2 enzyme; shares compounds with nsP2pro inh; Potency, µM (doses to about 50.7 µM), usual class: inhibitors; actives 39% (n = 410); Full-length CHIKV NSP2 protease enzymatic counterscreen; also: nearly all actives have a fitted effect of over 65% in size
# Furin counterscr = selectivity counter-screen for CHIKV nsP2 protease inhibitors: human furin | Recombinant human furin enzymatic counterscreen, fluorogenic substrate | actives 6% (n = 410) | Potency, µM (top dose mostly 50.6 µM), hits mostly inhibitors | AID 1964102 | shares compounds with nsP2pro inh
# Target sequence (P09958 whole entry, looked up): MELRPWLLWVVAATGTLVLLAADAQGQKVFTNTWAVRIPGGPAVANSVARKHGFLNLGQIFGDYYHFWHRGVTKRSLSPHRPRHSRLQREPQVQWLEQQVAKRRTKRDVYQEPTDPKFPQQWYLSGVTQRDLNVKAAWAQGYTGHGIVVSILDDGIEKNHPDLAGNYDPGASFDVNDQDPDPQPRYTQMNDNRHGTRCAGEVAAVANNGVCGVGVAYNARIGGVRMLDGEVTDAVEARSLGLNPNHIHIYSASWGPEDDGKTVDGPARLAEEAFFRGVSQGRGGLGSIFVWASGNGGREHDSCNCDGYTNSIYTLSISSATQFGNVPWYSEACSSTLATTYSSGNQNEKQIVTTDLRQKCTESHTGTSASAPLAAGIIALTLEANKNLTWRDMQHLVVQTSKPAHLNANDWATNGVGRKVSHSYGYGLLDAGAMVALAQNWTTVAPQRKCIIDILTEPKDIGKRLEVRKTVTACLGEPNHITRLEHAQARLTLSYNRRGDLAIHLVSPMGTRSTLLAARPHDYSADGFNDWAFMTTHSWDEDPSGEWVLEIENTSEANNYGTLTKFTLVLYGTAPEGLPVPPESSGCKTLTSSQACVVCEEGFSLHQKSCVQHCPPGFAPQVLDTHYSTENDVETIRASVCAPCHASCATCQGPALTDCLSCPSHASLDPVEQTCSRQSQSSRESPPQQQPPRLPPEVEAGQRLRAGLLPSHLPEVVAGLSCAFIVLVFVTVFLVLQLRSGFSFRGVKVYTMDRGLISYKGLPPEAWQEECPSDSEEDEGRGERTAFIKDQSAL
# NS23 peptide cs = blocks CHIKV nsP2 protease cleavage of endogenous NS2/3 peptide. shares compounds with nsP2pro inh. Purified CHIKV nsP2 protease, endogenous NS2/3 peptide cleavage. Potency, µM (doses to about 51 µM), most hits filed as inhibitors. actives 34% (n = 410). AID 1964103; also: nearly all actives have a fitted effect of over 55% in size
# Papain cs = selectivity counter-screen for CHIKV nsP2 protease inhibitors: papain | Potency, µM (doses to about 51 µM), most hits filed as inhibitors | shares compounds with nsP2pro inh | actives 5% (n = 410) | purified papain protease activity, enzymatic inhibition
# nsP2pro confirm = confirmation of CHIKV nsP2 protease inhibitors. shares compounds with nsP2pro inh. CHIKV nsP2 protease enzymatic activity, qHTS. Potency, µM (highest dose often 25.5 µM), hits mostly inhibitors. actives 43% (n = 410); also: nearly all actives have a fitted effect of over 75% in size
# HCV NS3 4A cs = HCV NS3/4A protease inhibition, counterscreen. shares compounds with nsP2pro inh. HCV NS3/4A protease biochemical counterscreen. Potency, µM (top dose mostly 50.9 µM), usual class: inhibitors. actives 20% (n = 410); also: nearly all actives have a fitted effect of over 55% in size
# Hits are given with their value; - = inactive; ? = inconclusive; ! = repeats disagree. Calls follow the shape of the full dose curve.
SMILES,nsP2pro inh,others
CCC(C(=O)O)[C@H]1CC[C@H](C)[C@H]([C@@H](C)[C@H](O)[C@H](C)C(=O)[C@H](CC)[C@H]2OC3(C=C[C@@H](O)[C@]4(CC[C@@](C)([C@H]5CC[C@](O)(CC)[C@H](C)O5)O4)O3)[C@H](C)C[C@@H]2C)O1 (stereo partly specified),-,
CC(C)NC(=O)OC[C@H]1C[C@@H]2CCN1C[C@@H]2c1cc(C2CCCC2)nc(-c2ccncc2)n1,5µM,nsP2 cell sec=-;NSP2 full ctr=6.5µM;Furin counterscr=?;NS23 peptide cs=18µM;Papain cs=-;nsP2pro confirm=8µM;HCV NS3 4A cs=10µM
Cc1ccccc1C(=O)Nc1ccc2c(c1)CCCN2C(=O)c1cccs1,-,
Nc1nc(CC(=O)Nc2ccc(CCNC[C@H](O)c3ccccc3)cc2)cs1,-,
COC(=O)C1=CO[C@@H](O[C@@H]2O[C@H](CO)[C@@H](O)[C@H](O)[C@H]2O)[C@H]2[C@@H]1C=C[C@]21C=C([C@H](C)OC(=O)/C=C/c2ccc(O)cc2)C(=O)O1,1.6µM,nsP2 cell sec=-;NSP2 full ctr=3.4µM;Furin counterscr=-;NS23 peptide cs=?;Papain cs=-;nsP2pro confirm=1.3µM;HCV NS3 4A cs=?
O=C(NC/C=C/CN1CCN(c2cccc(Cl)c2Cl)CC1)c1ccc(-c2ccccn2)cc1,-,
CCc1nnc2sc(-c3ccc(C)c(NC(=O)c4ccc(-c5cccc(Cl)c5)o4)c3)nn12,-,
COC[C@H]1OC(=O)c2coc3c2[C@@]1(C)C1=C(C3=O)C2CCC(=O)[C@@]2(C)C[C@H]1OC(C)=O (stereo partly specified),9.9µM,nsP2 cell sec=-;NSP2 full ctr=-;Furin counterscr=-;NS23 peptide cs=-;Papain cs=-;nsP2pro confirm=-;HCV NS3 4A cs=-
Cc1ccc(-n2c(C)cc(-c3nnc4n3CCCCC4)c2C)cc1,?,nsP2 cell sec=21µM;NSP2 full ctr=?;Furin counterscr=-;NS23 peptide cs=?;Papain cs=-;nsP2pro confirm=?;HCV NS3 4A cs=?
Cc1nc(-c2ccco2)cc([C@H]2CN3CC[C@H]2C[C@@H]3CNC(=O)NC2CCCCC2)n1,8.9µM,nsP2 cell sec=-;NSP2 full ctr=13µM;Furin counterscr=?;NS23 peptide cs=17µM;Papain cs=-;nsP2pro confirm=13µM;HCV NS3 4A cs=8.4µM
Cc1ccc(NC(=O)c2ccc3c(c2)CCC(=O)N3)cc1C,-,
FC(F)(F)c1ccccc1-c1nc(NCc2ccc(-c3cccnc3)cc2)c2sccc2n1,-,
CN(C1CCCc2ccccc21)S(=O)(=O)c1cccc(C(F)(F)F)c1 (stereo unspecified),-,
O=C(NCc1nc(-c2ncccn2)no1)c1csc(-c2cccs2)n1,-,
COCCCn1c(=O)c(C(=O)NC2CC2)nc2cccnc21,-,
CC(=O)Oc1cc2c(s1)CCN(C(C(=O)C1CC1)c1ccccc1F)C2 (stereo unspecified),?,nsP2 cell sec=-;NSP2 full ctr=?;Furin counterscr=-;NS23 peptide cs=?;Papain cs=?;nsP2pro confirm=?;HCV NS3 4A cs=-
Cc1ccc(C2N=C(Nc3nc4ccccc4o3)NC3=C2C(=O)CCC3)cc1 (stereo unspecified),-,
O=C(Nc1ccc(Cl)c(Cl)c1)Nc1ncc(-c2ccncc2)s1,-,
CCCCCCCCCCCCCCCC(=O)O,-,
Cc1cccc(-c2cc(-c3ccccc3)nc(SCC(=O)Nc3ccccc3)c2C#N)c1,-,
FC(F)(F)c1cc(-c2ncn(/C=C\c3nnco3)n2)cc(C(F)(F)F)c1,-,
COc1cc(Cl)ccc1C(=O)N1CC[C@@](C)(O)[C@@H](O)C1,-,
COC(=O)C12CCC(C)C(C)C1C1=CCC3C4(C)CCC(OC(C)=O)C(C)(C)C4CCC3(C)C1(C)CC2 (stereo unspecified),-,
O=C(NCc1ccc(F)c(F)c1)C1CN(C2CCCC2)C(=O)N1 (stereo unspecified),-,
CC1=C(c2ccc(C)c(C)c2)S(=O)(=O)N=C1N1CCC(C(=O)Nc2ccc(Cl)cc2)CC1,-,
SMILES,nsP2pro inh,others
O=C(O)c1ccc(-c2ccc3ncnc(N4CCOCC4)c3c2)o1,-,
O=C(/C=C/c1ccc(O)cc1)OC[C@@]1(O)C=C[C@@H]2C(C(=O)O)=CO[C@@H](O[C@@H]3O[C@H](CO)[C@@H](O)[C@H](O)[C@H]3O)[C@@H]21,-,
CCCNC(=O)C1N(c2ccc(OC)cc2)C(=O)C12CCCCC2 (stereo unspecified),-,
COc1ccccc1CNC(=O)C1CN(C(C)C)C(=O)N1 (stereo unspecified),-,
Cc1ccc(-c2cc3n(n2)CCCN(C(=O)c2cc(CN4CCOCC4)on2)C3)o1,1µM,nsP2 cell sec=-;NSP2 full ctr=15µM;Furin counterscr=-;NS23 peptide cs=?;Papain cs=-;nsP2pro confirm=7.1µM;HCV NS3 4A cs=?
Cc1nc(-c2ccc(CNC(=O)CN3CCN(c4ncccn4)CC3)cc2)no1,-,
COc1ccc(-c2nc(S(=O)(=O)c3ccc(C)cc3)c(NCc3ccccc3)o2)cc1,4.5µM,nsP2 cell sec=?;NSP2 full ctr=?;Furin counterscr=-;NS23 peptide cs=?;Papain cs=13µM;nsP2pro confirm=8µM;HCV NS3 4A cs=-
O=C(Nc1ncc(-c2ccccc2)s1)c1ccc(-c2cccc([N+](=O)[O-])c2)o1,-,
O=c1c2ccc([N+](=O)[O-])cc2nc2sc(Nc3ccc4c(c3)CCC4)nn12,-,
CCCN1C(=O)CCc2cc(NC(=O)NCCCOCC)ccc21,-,
O=C(Cc1ccccc1)NCC1CCCCC(=O)N1 (stereo unspecified),-,
Cc1ccc(CNC(=O)c2ccc(Cn3c(SCc4ccc(F)cc4)nc4cccnc43)cc2)o1,?,nsP2 cell sec=-
CCNC(=O)c1ccc(-c2ccc3ncnc(NCc4nccs4)c3c2)o1,-,
CCCN(Cc1nccn1C)C(=O)c1cn(Cc2ccc(F)cc2)nn1,-,
COc1cc(N2CCN(C(C)=O)CC2)ccc1Nc1ncc(Cl)c(Nc2ccc(N3CCN(C(C)=O)CC3)cc2OC)n1,-,
Cc1nc(CNc2ncnc3ccc(-c4oc(-c5ccccc5)nc4C)cc23)cs1,-,
C=CCN1C[C@H](C(=O)N(CCCN(C)C)C(=O)NCC)C[C@@H]2c3cccc4[nH]cc(c34)C[C@H]21,?,nsP2 cell sec=-;NSP2 full ctr=-;Furin counterscr=-;NS23 peptide cs=-;Papain cs=-;nsP2pro confirm=-;HCV NS3 4A cs=-
COc1ccc(-c2cc3n(n2)CCCN(C(=O)c2cc(CN4CCOCC4)on2)C3)cc1,-,
Cn1cc(C(=O)Cc2ccccc2)cc1/C=C/C(=O)NO,-,
NNc1ccc(NC(=O)c2cccs2)cn1,-,
CCCCN1C(=O)c2ccccc2C1=O,-,
COCCCOc1ccnc(CS(=O)c2nc3ccccc3[nH]2)c1C (stereo unspecified),-,
Cc1nc(-c2c3n(c(=O)n(CC#N)c2=O)CCCCC3)no1,-,
CC1(C)CC[C@]2(C(=O)O)[C@H](O)C[C@]3(C)C(=CCC4[C@@]5(C)CC[C@H](O[C@@H]6OC[C@@H](O)[C@H](O)[C@H]6O)[C@@](C)(C(=O)O)C5CC[C@]43C)[C@@H]2C1 (stereo partly specified),-,
Cc1ccc(S(=O)(=O)n2cc(C(=O)Nc3nc(-c4ccccc4)cs3)c3ccccc32)cc1,-,
COc1ccc2[nH]c(-c3ccccc3)c(CCN(C)C)c2c1,-,
